Experimental data from PubChem BioAssay (NCI).
The panel holds about 79,000 compounds, 15% with a hit somewhere; the sample as a whole holds those more often. Values without a mark were called inactive. The source made the active and inactive calls. Cut-off read from the data, not from the text of the source: active = growth inhibition above about 70%; inactive = the rest.

Legend:
[1] = NCI Yeast Anticancer Drug Screen. Data for the rad50 strain (AID 155);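 note: 0% = growth of vehicle-only cultures of the same strain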; conditions: S. cerevisiae rad50 strain growth inhibition, stronger effect = higher value
Outline: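 Compounds were tested on a yeast strain with an engineered DNA damage repair alteration; the reported value is growth inhibition normalised to vehicle treatment.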

[2] = NCI Yeast Anticancer Drug Screen. Data for the mec2-1 strain (AID 157); conditions: S. cerevisiae mec2-1 strain, stronger effect = higher value
Outline: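 Using mec2-1 yeast: add compound, measure growth, express inhibition versus vehicle-treated cultures.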

[3] = NCI Yeast Anticancer Drug Screen. Data for the sgs1 mgt1 strain (AID 161);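 note: 0% = growth of cultures given vehicle only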; conditions: S. cerevisiae sgs1 mgt1 strain, stronger effect = higher value
Outline: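 Percent growth inhibition was derived by comparing compound-exposed mutant yeast with vehicle-exposed cultures. The strain carries alterations in DNA damage repair.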

[4] = NCI Yeast Anticancer Drug Screen. Data for the cln2 rad14 strain (AID 165);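 note: 0% = growth equal to vehicle treated cultures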; conditions: S. cerevisiae cln2 rad14 strain, stronger effect = higher value
Outline: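 Yeast strain cln2 rad14, bearing defects in cell cycle control and DNA repair, serves as the test system; values reflect growth inhibition compared with vehicle.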

[5] = NCI Yeast Anticancer Drug Screen. Data for the bub3 strain (AID 167); conditions: S. cerevisiae bub3 mutant strain, stronger effect = higher value
Outline: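 Growth of a checkpoint-deficient yeast mutant is measured after compound exposure. Values represent inhibition relative to vehicle.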

[6] = NCI Yeast Anticancer Drug Screen. Data for the mlh1 rad18 strain (AID 175); conditions: S. cerevisiae mlh1 rad18 strain growth inhibition, stronger effect = higher value
Outline: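 Steps: expose repair-defective yeast to compound; measure growth; express inhibition against vehicle-treated controls.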

[7] = at 5.0 µM (retest, dose inferred, filed as 0.5)
[8] = at 50.0 µM (retest, dose inferred, filed as 5.0)

SMILES | growth inhibition [1, 7] | growth inhibition [1, 8] | growth inhibition ([1]; at 50.0 µM) | growth inhibition [2, 7] | growth inhibition [2, 8] | growth inhibition ([2]; at 50.0 µM) | growth inhibition [3, 7] | growth inhibition [3, 8] | growth inhibition ([3]; at 50.0 µM) | growth inhibition [4, 7] | growth inhibition [4, 8] | growth inhibition ([4]; at 50.0 µM) | growth inhibition [5, 7] | growth inhibition [5, 8] | growth inhibition ([5]; at 50.0 µM) | growth inhibition [6, 7] | growth inhibition [6, 8] | growth inhibition ([6]; at 50.0 µM)
CCOC(=O)CC1=NC(=Nc2ccc(Cl)c(Cl)c2)SC1 | 0% | 95% (active) | 96.2% (active) | -3% | 98% (active) | 99% (active) | 0% | 98% (active) | 99.1% (active) | -5% | 94% (active) | 96.6% (active) | 4% | 98% (active) | 97.7% (active) | -2% | 98% (active) | 98.3% (active)
Cc1[nH]nc(C(F)(F)F)c1N=NN1CCC(C(N)=O)CC1 | 49% | 99% (active) | 99.5% (active) | 77% (active) | 100% (active) | 99.5% (active) | 83% (active) | 99% (active) | 99.5% (active) | 36% | 99% (active) | 99.5% (active) | 27% | 99% (active) | 99.5% (active) | 75% (active) | 99% (active) | 99.5% (active)
Clc1ccc(C(CCc2ccc(Br)cc2)Cn2ccnc2)c(Cl)c1 (configuration not stated) | 94% (active) | 99% (active) | 99.4% (active) | 82% (active) | 99% (active) | 99.5% (active) | 87% (active) | 99% (active) | 59.7% | 72% (active) | 99% (active) | 99.5% (active) | 91% (active) | 99% (active) | 99.2% (active) | 71% (active) | 98% (active) | 99.5% (active)
C=CCOc1cc(NC(=S)c2sccc2C)ccc1Cl | 3% | 88% (active) | 81.5% (active) | -5% | 89% (active) | 87.2% (active) | -9% | 88% (active) | 85% (active) | 2% | 89% (active) | 80.2% (active) | 28% | 94% (active) | 81.3% (active) | 3% | 91% (active) | 81.9% (active)
Cc1ccccc1N=Nc1sc(N)nc1-c1ccccc1 | -6% | 94% (active) | 33.5% | 8% | 98% (active) | 22.2% | -2% | 95% (active) | 54.8% | -1% | 88% (active) | -4.85% | -7% | 98% (active) | 30.6% | -1% | 95% (active) | 43.7%
CC1(C)N=C(N)N=C(N)N1c1cccc(OCc2cccc(N)c2)c1 | -2% | 1% | 15.8% | 12% | -5% | 5.65% | -7% | 1% | -8.35% | 13% | -9% | 65.5% | -20% | -4% | -36.9% | 5% | 1% | 9.1%
O=C(Nc1ccc(Cl)cc1Cl)C1C(=O)OC2(CCCCC2)OC1=O | 24% | 96% (active) | 84.5% (active) | 38% | 98% (active) | 89.8% (active) | 30% | 97% (active) | 55.6% | 37% | 98% (active) | 62.8% | 45% | 98% (active) | 62.3% | 37% | 97% (active) | 87.2% (active)
NCCNC[Si](c1ccccc1)(c1ccccc1)c1ccccc1 | -13% | 92% (active) | 7.6% | -3% | 92% (active) | -21.4% | -10% | 84% (active) | 8.2% | -4% | 96% (active) | 5.3% | -10% | 94% (active) | 17.6% | -12% | 87% (active) | 11.4%
Cc1ccc(/C=C2\CCC/C(=C\c3ccc(O)c(CN4CCCCC4)c3)C2=O)cc1 | 16% | 22% | 6.8% | 4% | 15% | -15.2% | 0% | 25% | 70.9% (active) | 7% | 27% | 42.1% | -34% | 28% | 66.5% | 9% | 18% | 84% (active)
